In PubChem BioAssay AID1626 (SRMLSC, 2009):
Hit rate of the full screen: of about 220,000 compounds, about 2,000 (0.91%) were called active. Another 2% or so got no clear call; they are omitted. These entries were drawn from the full list. Entries with a potency or affinity are not part of this list. Unmarked numbers belong to inactive results. No stated cut-off is given here; in the data, inconclusive means inhibition above about 80% without an active follow-up result; inactive means below that; test concentration not stated here.

Experiment: M. tuberculosis H37Rv growth inhibitors, H37Rv strain (AID 1626);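 further: bacteria incubated seven days before Alamar blue readout; 0% = bacteria only wells and 100% = bacteria with antibiotic wells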
Conditions: active compounds read high, concentration not given here

Row | Compound | inhibition [%]
1 | CCN(CC)c1ccc(C(=O)OCC(=O)Nc2ccc3[nH]c(=O)[nH]c3c2)cc1 | 6.23
2 | O=C(Nc1ccc(Br)cc1)C1CCCN(S(=O)(=O)c2cccnc2)C1 (stereo not drawn) | -3.26
3 | C=CCn1c(CNC(=O)c2ccco2)nnc1SCC(=O)Nc1cccc(F)c1 | 2.84
4 | CCn1c(SCc2nc3ccccc3c(=O)[nH]2)nc2ccccc21 | 11.6
5 | COc1ccc2nc(N3CCC(O)CC3)c(C#N)cc2c1 | 1.43
6 | COc1ccc2cc(C#N)c(N3CCN(C(=O)c4ccccc4C)CC3)nc2c1 | 7.93
7 | CC(C)CCNC(=O)CCn1c(=S)oc2ccccc21 | -7.67
8 | CC(=O)c1ccc(NC(=O)C(C)N2CCN(C/C=C/c3ccccc3)CC2)cc1 (stereo not drawn) | 53.1
9 | Fc1ccc(CSc2nnc(-c3cccnc3)n2Cc2ccco2)cc1 | -3.79
10 | CCCc1nc2c(sc3nc4c(cc32)COC(C)(C)C4)c(=O)n1Cc1ccco1 | -1.51
11 | CCCCOC(=O)Nc1sc2c(c1C(=O)OC)CCC2 | -0.74
12 | S=c1[nH]nc(CSCc2ccccc2Cl)n1C1CCCCC1 | 4.24
13 | C#CCOCCOCCOCCNc1nc(N2CCN(C(=O)[C@H](Cc3cc4ccccc4[nH]3)n3cc(C(N)CC(C)C)nn3)CC2)nc(N2CCN(C(=O)[C@H](CCC(=O)O)n3cc(C(N)[C@H](C)CC)nn3)CC2)n1 (stereo partly drawn) | -7.16
14 | C#CCOCCOCCOCCNc1nc(N2CCN(C(=O)[C@H]([C@@H](C)CC)n3cc([C@@H](N)CC(C)C)nn3)CC2)nc(N2CCN(C(=O)[C@H](Cc3cc4ccccc4[nH]3)n3cc([C@@H](N)C(C)CC)nn3)CC2)n1 (stereo partly drawn) | 45.6
15 | C#CCOCCOCCOCCNc1nc(N2CCOCC2)nc(N2CCN(C(=O)[C@H](Cc3cc4ccccc4[nH]3)n3cc([C@@H](N)Cc4ccc(O)cc4)nn3)CC2)n1 | 52
16 | C#CCOCCOCCOCCNc1nc(N2CCN(C(=O)[C@H](CCCCN)n3cc([C@@H](N)CC(C)C)nn3)CC2)nc(N2CCN(C(=O)[C@H](Cc3cc4ccccc4[nH]3)n3cc([C@@H](N)Cc4ccc(O)cc4)nn3)CC2)n1 | 59
17 | C#CCOCCOCCOCCNc1nc(N2CCN(C(=O)[C@H]([C@@H](C)CC)n3cc([C@@H](N)CC(C)C)nn3)CC2)nc(N2CCN(C(=O)[C@H](Cc3cc4ccccc4[nH]3)n3cc([C@@H](N)CC(C)C)nn3)CC2)n1 | 33.5
18 | C#CCOCCOCCOCCNc1nc(N2CCOCC2)nc(N2CCN(C(=O)[C@H](Cc3cc4ccccc4[nH]3)n3cc([C@@H](N)CC(C)C)nn3)CC2)n1 | -3.36
